# HSF1 inh – HSF1 inhibitors in luciferase reporter cells, primary screen, cell-based, NIH3T3, luminescence; activity change, negative = inhibition, % at 7.5 µM (by protocol); hit rate 0.77% among 300,000; NIH3T3-HGL HSE-luciferase, MG132-induced, luminescence 8 h; stronger effect = lower value;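 active = more than half of replicate wells show activity change below -50%, luminescence cut by over half; inconclusive = some wells, but at most half, below -50%; inactive = no replicate well below -50%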;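 also: luciferase reports HSF-1 transcriptional activity via heat shock element; 0% = median of DMSO wells and -100% = zero luminescence signal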
# Wnt act – Wnt/beta-catenin pathway activators, primary screen, cell-based, plate reader, single point | hit rate 1.2% among 300,000 | activation, % at 9.35 µM | Wnt/beta-catenin reporter cell assay, activator; in the data active = activation above about 30%, passing the limit was not always enough; inconclusive = no clear call, values can overlap the other calls;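 also: 0% = neutral control wells and 100% = positive control wells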
# HSF-1 act – HSF-1 activators, primary screen, NIH3T3-HGL cells, MG132 stress, luminescence, single point. NIH3T3-HGL HSF-1 luciferase reporter, 8 h; 100% = twice DMSO control signal. activation, % at 9 µM. hit rate 1.7% among 300,000. AID 504408, 2011;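 active = mean replicate activation of at least 50% with a set share of replicates each reaching 50%; inconclusive = only one of those two conditions met; inactive = mean below 50% and too few replicates reaching it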;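 also: 0% = median of the neutral control wells and 100% = twice that signal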
# MITF TRPM1 HTS – activators of MITF-driven TRPM1 promoter reporter, primary screen, cell-based, SK-MEL-5, luciferase, single point. activation, % at 12.5 µM. SK-MEL-5 TRPM1-promoter luciferase, 24 h; % of positive control, neutral wells = 0. AID 588334, 2011. hit rate 0.75% among 300,000;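 active = mean activation of at least 80% with every replicate also reaching 80%; inconclusive = mean reaches 80% but some replicate falls short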;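 also: 0% = neutral control wells and 100% = parthenolide positive control wells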
# esBAF inh – Bmi1 luciferase reporter increase in mESCs, primary screen, esBAF inhibitor project, mouse ES cells, Bmi1 luciferase knock-in, single point; AID 602393, 2012; 24 h; 100% = twice the neutral-well signal; reporter increase, % at 12.5 µM; hit rate 2% among 350,000; in the data active = activation above about 40%; inconclusive = no clear call, values can overlap the other calls;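 also: 0% = median of the plate's neutral control wells and 100% = double that signal; a rise in the Bmi1 reporter signal indicates esBAF inhibition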
# An asterisk follows results filed as active; ? = inconclusive; . = no result given. An excerpt weighted towards active compounds, which were near 3.9% of everything screened.
SMILES,HSF1 inh,Wnt act,HSF-1 act,MITF TRPM1 HTS,esBAF inh
C(#CC1CCCC1)c1ccc2c(c1)COc1c3ccccc3nn1-2,1,42*,3,119*,60*
CCCC(=O)Nc1ccc2c(c1)OC[C@@H](C)N(C(=O)C1CCCC1)C[C@H](C)[C@H](OC)CN(C)C2=O,.,.,.,.,3
c1cncc(CSc2ccc(-c3cccs3)nn2)c1,22,14,38,67,56*
Fc1cnc(N2CCc3ccccc32)nc1N1CCc2ccccc21,2,11,11,35,47*
CCCNc1ccc(C(=O)OCC)cc1[N+](=O)[O-],17,8,43,77,52*
Cc1[nH]c2ccccc2c1CN1CCN(c2ccccn2)CC1,52,-1,81*,.,.
CO[C@H]1CN(C)C(=O)c2ccc(NC(=O)C3CCCCC3)cc2OC[C@@H](C)N(Cc2cccnc2)C[C@@H]1C,.,.,.,.,1
Cc1ccc(CCC(=O)Nc2ccccc2F)s1,18,62*,35,61,38
O=[N+]([O-])c1ccc(S(=O)(=O)c2ccccc2)nc1,-96*,-11,-96,-93,-20
C=CCNC(=S)N/N=C/c1ccc(-c2cccc([N+](=O)[O-])c2)o1,22,.,33,15,.
O=C(N[C@H]1CC[C@H](CCNS(=O)(=O)c2cccc(Cl)c2)O[C@H]1CO)c1ccc(F)cc1,.,.,.,.,4
Cc1ccc(-c2ccc3c(c2)O[C@H](CN(C)C(=O)CN(C)C)[C@H](C)CN([C@@H](C)CO)S3(=O)=O)cc1,.,.,.,.,5
CC=Cc1ccc2n(c1=O)C[C@@H]1[C@@H](CO)[C@H](C(=O)N(C)C)[C@H]2N1CC1CCCCC1 (mixture of isomers),.,.,.,.,-4
c1ccc(-c2cc3c(ccc4nonc43)nn2)cc1,-7,0,3,8,-5
CN(C)CC(=O)Nc1ccc2c(c1)[C@H]1C[C@H](CC(=O)NCc3ccccn3)O[C@H](CO)[C@H]1O2,.,.,.,.,6
O=C(NCCc1ccccc1)c1noc2c1CCCCC2,3,.,2,107*,50*
Cc1noc(C)c1NC(=O)N[C@H]1C=C[C@@H](CC(=O)N2CCCCC2)O[C@H]1CO,.,.,.,.,3
C[C@@H]1CN([C@H](C)CO)C(=O)c2cc(C#CCN(C)C)cnc2O[C@H]1CN(C)Cc1ccc(-c2ccccc2)cc1,.,.,.,.,-6
CCSc1nsc(NC(=O)Nc2cccc(F)c2)n1,-10,-2,3,.,-16
C[C@H](CO)N1C[C@H](C)[C@H](CN(C)S(=O)(=O)c2ccc(F)cc2)OCCCC[C@H](C)Oc2ccc(NS(=O)(=O)c3ccc(F)cc3)cc2C1=O,.,.,.,.,2
CC(C)c1nc(SCC(=O)c2ccc(F)cc2)c2ccccc2n1,?,1,-61,-1,.
COc1cccc2cc(-c3nc4ccccc4[nH]3)c(=O)oc12,23,16,15,.,11
COc1ccc2oc(=N)c(C(=O)Nc3ccccc3Cl)cc2c1,22,25,37,.,56*
CC(C)NC(=O)Nc1ccc2c(c1)CC(=O)N([C@H](C)CO)C[C@@H](C)[C@@H](CN(C)C(=O)Nc1cccc3ccccc13)O2,.,.,.,.,3
CCOC(=O)C1CCCN(C(=O)c2ccc3oc(Cc4ccccc4)nc3c2)C1 (stereo unspecified),34,23,45,79,70*
SMILES,HSF1 inh,Wnt act,HSF-1 act,MITF TRPM1 HTS,esBAF inh
COc1cccc(C#Cc2cnc3c(c2)C(=O)N([C@@H](C)CO)C[C@H](C)[C@H](CN(C)C(=O)C2CCCCC2)O3)c1,.,.,.,.,-9
CCOC(=O)C1(Cc2ccccc2)CCCN(C2CCN(C(C)=O)CC2)C1 (stereo unspecified),-7,1,7,-1,-1
COC(=O)c1c(C)[nH]c(C)c1-c1cccc([N+](=O)[O-])c1,-91*,-3,-93,-6,.
O=C(Nc1cccnc1)c1ccccc1Oc1ccccc1,1,.,-6,-14,-3
C[C@@H]1CN([C@H](C)CO)C(=O)c2cc(-c3ccccc3)cnc2O[C@H]1CN(C)C,.,.,.,.,-10
CO[C@H]1CN(C)C(=O)c2cc(NC(=O)NC3CCCCC3)ccc2OC[C@H](C)N(CC2CC2)C[C@H]1C,.,.,.,.,2
COc1ccccc1C(=O)Nc1ccc(NC(=O)c2ccco2)cn1,16,18,23,92*,64*
CNCCOc1nc(N2CCOCC2)nc(C)c1[N+](=O)[O-],-5,-3,-3,2,-4
COC(=O)c1ccc(COc2ccc3c(C)c(C)c(=O)oc3c2C)o1,.,.,.,.,23*
Cn1c(-c2nonc2N)nc2ccccc21,-74*,1,-79,.,13
O=C1NC(=O)C2(CCc3ccccc32)N1 (stereo unspecified),-77*,0,-82,3,-8
Brc1ccc(C2=NC(Cc3ccccc3)CO2)cc1 (stereo unspecified),-10,20,-32,.,68*
CCCN(C)C[C@@H]1Oc2ncc(-c3ccccc3)cc2C(=O)N([C@@H](C)CO)C[C@H]1C,.,.,.,.,-3
C/C(Cc1ccccc1)=N\NC(=O)CNC(=O)c1cccc(Cl)c1,-3,33*,-1,-3,.
C/C(=N\N=c1/sc2ccccc2n1C)c1ccccn1,14,52*,0,64,?
OC[C@@H]1[C@H](c2ccc(-c3cccc(F)c3)cc2)[C@H]2CN(CCC(F)(F)F)CCCCN12,.,.,.,.,-11
O=C1CCCCC1Sc1nnc(Nc2ccccc2)s1 (stereo unspecified),36,9,46,73,71*
COc1cccc(CN2[C@@H]3CN(C(=O)C4CC4)c4ccccc4[C@@H]3[C@@H]2CO)c1,.,.,.,.,-3
CCN(CC)CCn1c(NC(=O)c2ccc(C)cc2)nc2ccccc21,14,13,57*,13,28
C[C@@H]1CN([C@H](C)CO)S(=O)(=O)c2ccc(C#Cc3cccc(F)c3)cc2O[C@H]1CN(C)C(=O)NC1CCCCC1,.,.,.,.,13
c1ccc(-c2nc3nc4ccccc4nc3n2Cc2ccco2)cc1,8,44*,-3,34,.
Cc1noc(C)c1S(=O)(=O)Nc1ccc2c(c1)C(=O)N([C@H](C)CO)C[C@@H](C)[C@@H](CN(C)C(=O)NC(C)C)O2,.,.,.,.,-2
O=C(c1ccco1)N(Cc1ccc([N+](=O)[O-])cc1)c1ccc(Br)cc1,23,.,57*,.,2
CCNC(=O)C[C@H]1CC[C@H]2[C@@H](COc3ccc(NC(=O)C4CCCCC4)cc3C(=O)N2C)O1,.,.,.,.,-6
CCn1c(/C=C/c2ccccc2)nc2ccccc21,39,.,?,5,-7
COc1cccc(NC(=O)COc2ccccc2C(N)=O)c1,27,.,71*,45,6
COc1ccc2ccccc2c1/C=N/Nc1cccc(C(=O)O)c1,-4,7,6,93*,66*
CO[C@@H]1CN(C)C(=O)c2cc(NC(=O)C3CC3)ccc2OC[C@H](C)N(Cc2cccc(F)c2)C[C@@H]1C,.,.,.,.,2

# Screening data: PubChem BioAssay, Broad Institute
